Reference: PubChem BioAssay (NCI)
About 83,000 compounds went through this panel and 20% of them were active in at least one assay; those are over-represented in the sample as a whole.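 Results are percent growth after 48 hours of single-concentration exposure. 100 means growth as in untreated cells, lower positive values show inhibition; negative values down to -100 show cell death.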 The source made the active and inactive calls. How the source made its calls: active means growth percent below 10; inactive means the rest.

system: MDA-MB-435 melanoma; test: NCI-60 one-dose screen, 48 h (100 = growth as untreated, 0 = no growth, -100 = all killed); details: 10 µM

SMILES	growth
C#C[C@]1(O)CCC2C3CCc4cc(OC5CCCC5)ccc4C3CC[C@@]21C (some centres undefined)	94.8% (inactive)
O=C(N/N=C/c1c(Cl)cccc1Cl)c1ccccc1Nc1cccc(C(F)(F)F)c1	110% (inactive)
COc1cccc(-c2nc3sccn3c2-c2cccc(S(C)(=O)=O)c2)c1	110% (inactive)
CC(=O)Nc1ccc(S(=O)(=O)c2ccnc3cc(Cl)ccc23)cc1	73.9% (inactive)

system: SW-620 colon; test: as above; details: 10 µM

SMILES	growth
NS(=O)(=O)Oc1ccc(NC(=O)C2CCCCCC2)cc1	106% (inactive)
O=C(CSc1nnc(-c2cccnc2SCc2ccccc2)o1)Nc1nc(Cl)cc(Cl)n1	103% (inactive)
O=C1/C=C/[C@@H](O)[C@@H]2C[C@@H](O)C[C@H]2/C=C/CCC[C@H](CCc2ccc(NC(=S)Nc3ccc4c(c3)C(=O)OC43c4ccc(O)cc4Oc4cc(O)ccc43)cc2)O1	3.26% (active)
O=C(CCl)Nc1ccc(Cc2ccc(NC(=O)CCl)cc2)cc1	-21.8% (active)
Cc1cc(Cl)ccc1Nc1nc(C(F)(F)F)ccc1C(=O)N/N=C/c1c(Cl)cccc1Cl	6.12% (active)
COc1ccc2c(c1)C(=O)/C(=C/c1ccc([N+](=O)[O-])o1)O2	-60.4% (active)
S=C(SSC(=S)N(c1ccccc1)c1ccccc1)N(c1ccccc1)c1ccccc1	108% (inactive)
CC(C)=CCC/C(C)=C/CC/C(C)=C/CC/C=C(\C)CC/C=C(\C)CCC(=O)Nc1ccn(C2OC(CO)C(O)C2(F)F)c(=O)n1 (centres undefined)	33.6% (inactive)
c1ccc(/C(=N\Nc2ccc3ccccc3n2)c2ccccn2)cc1	22.6% (inactive)
c1ccc(CSc2ncccc2-c2nnc(SCCN3CCOCC3)o2)cc1	107% (inactive)
CN(C)c1ncnc2c1nnn2C1OC(CO)C(O)C1O (centres undefined)	19.1% (inactive)
COc1ccccc1/C=N\N/C(N)=N\N=C\c1ccccc1OC	13.1% (inactive)
COc1cc(/C=C/c2cc(/C=C/c3ccc(O)c(OC)c3)nc(N)n2)ccc1O	1.86% (active)
O=C(/C=C/c1cccc(B(O)O)c1)c1cccc(B(O)O)c1	-41.3% (active)
CN(C)CCC1(c2ccccc2)CCN(C)C1=O (centres undefined)	103% (inactive)
COc1ccc(/C=C/c2nnc(/C=C/c3ccc(OC)c(OC)c3)o2)cc1OC	18.1% (inactive)
CN(C)c1ccc(/C=N/NC(=O)c2ccccc2Nc2cccc(C(F)(F)F)c2)cc1	93.6% (inactive)
CN(C)CCOc1ccc(-c2nc3sccn3c2-c2ccnc(S(C)(=O)=O)n2)cc1	104% (inactive)
COc1ccc(CCN2CCC(Nc3nc4ccccc4n3Cc3ccc(F)cc3)CC2)cc1	-54.8% (active)
O=C(CN(C1CCCCC1)C1CCCCC1)Nc1ccc(S(=O)(=O)c2ccc(NC(=O)CN(C3CCCCC3)C3CCCCC3)cc2)cc1	-48.4% (active)

SMILES	growth
COc1ccc2nc(-c3ccc(Cl)cc3)cc(-c3nnc(SC/C(=N\O)c4ccccc4)n3-c3ccccc3)c2c1	90.5% (inactive)
Cc1cc(CSc2ccccc2C(=O)N2CC=C(c3ccccc3)CC2)on1	97.6% (inactive)
CCOC(=O)c1cc(C(=O)c2cc(OC)c(OC)c(OC)c2)n2nc(C)ccc12	26.7% (inactive)
O=C(O)c1ccc(-n2cc(CNc3ccc(Cl)cc3)c(-c3ccccc3)n2)cc1	92.6% (inactive)
CNC(=O)c1cc(Oc2ccc3c(c2)sc2nc(-c4ccc(N)cc4)cn23)ccn1	34.8% (inactive)
Nc1ccc(CC[C@H]2CCC/C=C/[C@@H]3C[C@H](O)C[C@H]3[C@H](O)/C=C/C(=O)O2)cc1	-27.4% (active)
CNC(=O)c1cn(C2CC2)c2cc(N3CCN(C(=O)c4cc(OC)c(OC)c(OC)c4)CC3)c(F)cc2c1=O	103% (inactive)
CN1CCN(C2=Nc3ccccc3Oc3ccc(Cl)cc32)CC1	96.2% (inactive)
COc1ccc(Cc2cnc(N)nc2N)cc1OC	98.7% (inactive)
COc1ccc(C(c2ccc(OCCN(C)C)cc2)c2cc3ccccc3c3ccccc23)cc1 (centres undefined)	-46.6% (active)
O=C(N/N=C/c1ccc(Cl)cc1)c1ccccc1Nc1cccc(C(F)(F)F)c1	79.6% (inactive)
CC(=O)O[C@@]12CO[C@@H]1C[C@H](O)[C@@]1(C)C(=O)[C@H](O)C3=C(C)[C@@H](OC(=O)[C@H](O)[C@@H](NC(=O)OC(C)(C)C)c4ccccc4)C[C@@](O)([C@@H](OC(=O)c4ccccc4)C12)C3(C)C (some centres undefined)	48.1% (inactive)
CS(=O)(=O)c1nccc(-c2c(-c3cccc(OCCc4ccccc4)c3)nc3sccn23)n1	98.2% (inactive)
C(=N\Nc1ncnc2sc3c(c12)CCNC3)/c1cccc2ccccc12	2.91% (active)
CNS(=O)(=O)Oc1ccc(-c2sc3cc(OS(=O)(=O)NC)ccc3c2C(=O)c2ccc(OCCN3CCCCC3)cc2)cc1	65.1% (inactive)
CCCCC/C=C/C/C=C/CCCCCCCC1=NC(C)(C)CN1C(C)C	-70.3% (active)
C#C[C@]1(O)CCC2C3CCc4cc(OC5CCCC5)ccc4C3CC[C@@]21C (some centres undefined)	53.4% (inactive)
O=C(N/N=C/c1c(Cl)cccc1Cl)c1ccccc1Nc1cccc(C(F)(F)F)c1	96.2% (inactive)
COc1cccc(-c2nc3sccn3c2-c2cccc(S(C)(=O)=O)c2)c1	104% (inactive)
CC(=O)Nc1ccc(S(=O)(=O)c2ccnc3cc(Cl)ccc23)cc1	81.8% (inactive)
